# Hit rate of the full screen: of about 5,500 compounds, about 2,000 (36%) were called active. About 18% were inconclusive and are not listed. This is one part of the list. Values without a mark were called inactive. Cut-off read from the data, not from the text of the source: active = normalized growth mostly below about 0.91 (no sharp cut-off); inconclusive = no clear call, values can overlap the other calls; inactive = mostly above about 0.92.
# Assay: chemical genetic growth profiling, strain panel (AID 1159580);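 note: tested at 20 µM; growth read once vehicle control cultures reached saturation at 30 °C; 1 = growth at the plate median or of vehicle wells; lower values mean less growth of the strain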
# Settings: growth OD
structure (smiles),measurement,setting,value
COc1ccc(C2C(=O)c3ccccc3C2=O)cc1,normalized growth,"S. cerevisiae deletion strains, locus YJR066W, strain TOR1, active compounds read low",0.897
same,normalized growth,"S. cerevisiae deletion strains, locus YJR075W, strain HOC1, active compounds read low",0.983
same,normalized growth,"S. cerevisiae deletion strains, locus YKL009W, strain mrt4, active compounds read low",0.958
same,normalized growth,"S. cerevisiae deletion strains, locus YKL068W, active compounds read low",0.987
same,normalized growth,"S. cerevisiae deletion strains, locus YKL085W, strain MDH1 (second series), active compounds read low",0.983
same,normalized growth,"S. cerevisiae deletion strains, locus YKL085W, strain MDH1, active compounds read low",0.983
same,normalized growth,"S. cerevisiae deletion strains, locus YKL160W, strain elf1, active compounds read low",0.998
same,normalized growth,"S. cerevisiae deletion strains, locus YKR001C, strain vps1, active compounds read low",1
same,normalized growth,"S. cerevisiae deletion strains, locus YKR026C, strain gcn3, active compounds read low",0.96
same,normalized growth,"S. cerevisiae deletion strains, locus YKR091W, strain srl3, active compounds read low",1.01
same,normalized growth,"S. cerevisiae deletion strains, locus YLL001W, strain dnm1, active compounds read low",0.997
same,normalized growth,"S. cerevisiae deletion strains, locus YLL026W, active compounds read low",0.966
same,normalized growth,"S. cerevisiae deletion strains, locus YLL041C, strain sdh2, active compounds read low",0.982
same,normalized growth,"S. cerevisiae deletion strains, locus YLR027C, strain aat2, active compounds read low",0.997
same,normalized growth,"S. cerevisiae deletion strains, locus YLR039C, strain RIC1, active compounds read low",0.993
same,normalized growth,"S. cerevisiae deletion strains, locus YLR058C, strain SHM2, active compounds read low",0.993
same,normalized growth,"S. cerevisiae deletion strains, locus YLR102C, strain apc9, active compounds read low",0.989
same,normalized growth,"S. cerevisiae deletion strains, locus YLR113W, strain HOG1, active compounds read low",0.767 (active)
same,normalized growth,"S. cerevisiae deletion strains, locus YLR221C, strain rsa3, active compounds read low",1
same,normalized growth,"S. cerevisiae deletion strains, locus YLR258W, strain gsy2, active compounds read low",1.01
same,normalized growth,"S. cerevisiae deletion strains, locus YLR262C, strain YPT6 (second series), active compounds read low",0.987
same,normalized growth,"S. cerevisiae deletion strains, locus YLR262C, strain YPT6, active compounds read low",1.01
same,normalized growth,"S. cerevisiae deletion strains, locus YLR268W, strain sec22, active compounds read low",1.01
same,normalized growth,"S. cerevisiae deletion strains, locus YLR320W, strain mms22, active compounds read low",1.02
same,normalized growth,"S. cerevisiae deletion strains, locus YLR330W, strain CHS5, active compounds read low",1
same,normalized growth,"S. cerevisiae deletion strains, locus YLR342W, strain FKS1 (second series), active compounds read low",1.02
same,normalized growth,"S. cerevisiae deletion strains, locus YLR342W, strain FKS1, active compounds read low",1
same,normalized growth,"S. cerevisiae deletion strains, locus YLR357W, strain rsc2, active compounds read low",1.09
same,normalized growth,"S. cerevisiae deletion strains, locus YLR370C, strain arc18, active compounds read low",1
same,normalized growth,"S. cerevisiae deletion strains, locus YLR371W, strain rom2, active compounds read low",1.01
same,normalized growth,"S. cerevisiae deletion strains, locus YLR384C, strain iki3, active compounds read low",0.992
same,normalized growth,"S. cerevisiae deletion strains, locus YLR418C, strain cdc73, active compounds read low",0.957
same,normalized growth,"S. cerevisiae deletion strains, locus YML016C, strain PPZ1, active compounds read low",1.01
same,normalized growth,"S. cerevisiae deletion strains, locus YML032C, strain rad52, active compounds read low",1.01
same,normalized growth,"S. cerevisiae deletion strains, locus YML120C, strain ndi1, active compounds read low",0.992
same,normalized growth,"S. cerevisiae deletion strains, locus YML124C, strain tub3, active compounds read low",0.994
same,normalized growth,"S. cerevisiae deletion strains, locus YMR058W, strain fet3, active compounds read low",0.979
same,normalized growth,"S. cerevisiae deletion strains, locus YMR078C, strain ctf18, active compounds read low",0.99
same,normalized growth,"S. cerevisiae deletion strains, locus YMR125W, strain sto1, active compounds read low",0.994
same,normalized growth,"S. cerevisiae deletion strains, locus YMR129W, active compounds read low",0.972
same,normalized growth,"S. cerevisiae deletion strains, locus YMR205C, strain PFK2, active compounds read low",1.01
same,normalized growth,"S. cerevisiae deletion strains, locus YMR223W, strain ubp8, active compounds read low",0.976
same,normalized growth,"S. cerevisiae deletion strains, locus YMR231W, strain pep5, active compounds read low",1.02
same,normalized growth,"S. cerevisiae deletion strains, locus YMR307W, strain GAS1, active compounds read low",1.04
same,normalized growth,"S. cerevisiae deletion strains, locus YNL067W, strain RPL9B, active compounds read low",0.932
same,normalized growth,"S. cerevisiae deletion strains, locus YNL071W, strain lat1, active compounds read low",0.986
same,normalized growth,"S. cerevisiae deletion strains, locus YNL128W, strain TEP1, active compounds read low",0.977
same,normalized growth,"S. cerevisiae deletion strains, locus YNL153C, strain GIM3, active compounds read low",0.997
same,normalized growth,"S. cerevisiae deletion strains, locus YNL183C, strain NPR1, active compounds read low",0.882
same,normalized growth,"S. cerevisiae deletion strains, locus YNL209W, strain ssb2, active compounds read low",0.992
same,normalized growth,"S. cerevisiae deletion strains, locus YNL233W, strain BNI4, active compounds read low",1
same,normalized growth,"S. cerevisiae deletion strains, locus YNL248C, strain rpa49, active compounds read low",1.05
same,normalized growth,"S. cerevisiae deletion strains, locus YNL250W, strain rad50, active compounds read low",0.987
same,normalized growth,"S. cerevisiae deletion strains, locus YNL271C, strain bni1, active compounds read low",0.983
same,normalized growth,"S. cerevisiae deletion strains, locus YNL298W, strain CLA4, active compounds read low",0.976
same,normalized growth,"S. cerevisiae deletion strains, locus YNL307C, strain MCK1, active compounds read low",1.01
same,normalized growth,"S. cerevisiae deletion strains, locus YNL322C, strain KRE1 (second series), active compounds read low",0.961
same,normalized growth,"S. cerevisiae deletion strains, locus YNR049C, strain mso1, active compounds read low",0.982
same,normalized growth,"S. cerevisiae deletion strains, locus YNR052C, strain pop2, active compounds read low",0.987
same,normalized growth,"S. cerevisiae deletion strains, locus YOL012C, strain htz1",0.937
same,normalized growth,"S. cerevisiae deletion strains, locus YOL147C, strain pex11, active compounds read low",0.992
same,normalized growth,"S. cerevisiae deletion strains, locus YOR001W, strain rrp6, active compounds read low",1.02
same,normalized growth,"S. cerevisiae deletion strains, locus YOR061W, strain CKA2, active compounds read low",0.999
same,normalized growth,"S. cerevisiae deletion strains, locus YOR069W, strain VPS5, active compounds read low",0.997
same,normalized growth,"S. cerevisiae deletion strains, locus YOR070C, strain gyp1, active compounds read low",1
same,normalized growth,"S. cerevisiae deletion strains, locus YOR080W, strain dia2, active compounds read low",1.02
same,normalized growth,"S. cerevisiae deletion strains, locus YOR083W, strain WHI5, active compounds read low",1.01
same,normalized growth,"S. cerevisiae deletion strains, locus YOR106W, strain vam3, active compounds read low",1.04
same,normalized growth,"S. cerevisiae deletion strains, locus YOR136W, strain idh2, active compounds read low",0.984
same,normalized growth,"S. cerevisiae deletion strains, locus YOR144C, strain elg1, active compounds read low",0.997
same,normalized growth,"S. cerevisiae deletion strains, locus YOR184W, strain ser1, active compounds read low",0.998
same,normalized growth,"S. cerevisiae deletion strains, locus YOR231W, strain MKK1, active compounds read low",0.878
same,normalized growth,"S. cerevisiae deletion strains, locus YOR265W, strain rbl2, active compounds read low",0.995
same,normalized growth,"S. cerevisiae deletion strains, locus YOR270C, strain vph1, active compounds read low",1.07
same,normalized growth,"S. cerevisiae deletion strains, locus YOR290C, strain snf2, active compounds read low",1
same,normalized growth,"S. cerevisiae deletion strains, locus YOR316C, strain cot1, active compounds read low",0.983
same,normalized growth,"S. cerevisiae deletion strains, locus YPL051W, strain arl3, active compounds read low",1.03
same,normalized growth,"S. cerevisiae deletion strains, locus YPL078C, strain atp4, active compounds read low",1
same,normalized growth,"S. cerevisiae deletion strains, locus YPL106C, strain sse1, active compounds read low",1.03
same,normalized growth,"S. cerevisiae deletion strains, locus YPL240C, strain hsp82, active compounds read low",0.984
same,normalized growth,"S. cerevisiae deletion strains, locus YPL256C, strain CLN2, active compounds read low",0.817 (active)
same,normalized growth,"S. cerevisiae deletion strains, locus YPR119W, strain clb2, active compounds read low",0.998
same,normalized growth,"S. cerevisiae deletion strains, locus YPR141C, strain kar3, active compounds read low",0.977
same,normalized growth,"S. cerevisiae deletion strains, locus YPR163C, strain tif3, active compounds read low",0.995
same,normalized growth,"S. cerevisiae deletion strains, locus YPR167C, strain met16, active compounds read low",0.998
same,normalized growth,"S. cerevisiae deletion strains, strain wtn01, active compounds read low",0.991
same,normalized growth,"S. cerevisiae strains, strain wild type, active compounds read low",1
